Molecules are shown by their SMILES. Where “and” joins values, the source holds several entries; their conditions need not be identical. Equal values may be shown once. Records with an inconclusive call do not appear. More than one record can exist for a structure, and the calls need not agree. Calls of active or inactive are those of the source. How the source made its calls, unless noted: active means hit-call score of the fitted dose curve at least 0.9, where 1 is the maximum; inactive means score below 0.9.

The term AC50 denotes the concentration at which the activity in the assay is half-maximal.

Assay [1] can be described thus: ATG_PPRE_CIS: Attagene CIS-FACTORIAL HepG2 Assay for human Peroxisome Proliferator-activated Response Element (PPRE) (AID 2282958). To be noted: HepG2 PPRE cis-element reporter, Attagene transcription factor profiling; actives raise or lower the signal. The method in brief:
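Transcript-level reporter induction in transfected HepG2 cells after 24 h chemical exposure, quantified by fluorescence from RT-PCR products separated by capillary electrophoresis.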

Assay [2] in a line: ATG_RORE_CIS: Attagene CIS-FACTORIAL HepG2 Assay for human RAR-related Orphan Receptor Element (RORE) (AID 2282959). To be noted: HepG2 Attagene cis-factorial RORE reporter, mRNA; actives raise or lower the signal. The method in brief:
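Multiplexed reporter assay measuring mRNA induction from a cis promoter element in transiently transfected HepG2 cells after 24 h treatment. Detection via RT-PCR and capillary electrophoresis fluorescence; DMSO serves as baseline.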

Assay [3] is described as follows: ATG_Sox_CIS: Attagene CIS-FACTORIAL HepG2 Assay for human SRY-box transcription factor (SOX) (AID 2282960). To be noted: HepG2 Attagene cis-factorial SOX reporter, mRNA; actives raise or lower the signal. An outline of the steps:
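Cells were transfected with reporter constructs under cis-regulatory promoters, then exposed to chemicals for 24 h. Reporter transcripts were quantified by fluorescence after RT-PCR and capillary electrophoresis; activity was fitted in both directions against DMSO.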

In assay [4] the target is Transcription factor Sp1 (Homo sapiens) (UniProt P08047). The experiment in a line: ATG_Sp1_CIS: Attagene CIS-FACTORIAL HepG2 Assay for human Specificity Protein 1 (Sp1) (AID 2282961). To be noted: HepG2 Sp1 cis-reporter transcription, actives raise or lower the signal. The method in brief:
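Measures mRNA induction of an Sp1-linked reporter in HepG2 cells 24 h post-dosing. Multiplexed reporters read by RT-PCR and capillary electrophoresis; DMSO serves as negative control and baseline.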

Assay [5] in a line: ATG_SREBP_CIS: Attagene CIS-FACTORIAL HepG2 Assay for human Sterol Regulatory Element Binding (SREBP) (AID 2282962). To be noted: HepG2 Attagene cis-factorial SREBP reporter, mRNA; actives raise or lower the signal. An outline of the steps:
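Twenty-four hours after chemical dosing of transfected HepG2 cultures, reporter RNA was converted to cDNA, amplified, end-labelled with 6-FAM and resolved by capillary electrophoresis. Responses were fitted relative to DMSO.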

The target of assay [6] is Signal transducer and activator of transcription 3 (Homo sapiens) (UniProt P40763). The experiment in a line: ATG_STAT3_CIS: Attagene CIS-FACTORIAL HepG2 Assay for human Signal Transducer and Activator of Transcription 3 (STAT3) (AID 2282963). To be noted: HepG2, Attagene cis-factorial STAT3 reporter transcription; actives raise or lower the signal. The method in brief: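 Values derive from bidirectional fits relative to DMSO of reporter mRNA levels, measured by RT-PCR with capillary electrophoresis, in HepG2 cells carrying transiently transfected cis-regulated reporter units and exposed 24 h.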
Chain of Signal transducer and activator of transcription 3 (Homo sapiens) (P40763 whole entry, looked up): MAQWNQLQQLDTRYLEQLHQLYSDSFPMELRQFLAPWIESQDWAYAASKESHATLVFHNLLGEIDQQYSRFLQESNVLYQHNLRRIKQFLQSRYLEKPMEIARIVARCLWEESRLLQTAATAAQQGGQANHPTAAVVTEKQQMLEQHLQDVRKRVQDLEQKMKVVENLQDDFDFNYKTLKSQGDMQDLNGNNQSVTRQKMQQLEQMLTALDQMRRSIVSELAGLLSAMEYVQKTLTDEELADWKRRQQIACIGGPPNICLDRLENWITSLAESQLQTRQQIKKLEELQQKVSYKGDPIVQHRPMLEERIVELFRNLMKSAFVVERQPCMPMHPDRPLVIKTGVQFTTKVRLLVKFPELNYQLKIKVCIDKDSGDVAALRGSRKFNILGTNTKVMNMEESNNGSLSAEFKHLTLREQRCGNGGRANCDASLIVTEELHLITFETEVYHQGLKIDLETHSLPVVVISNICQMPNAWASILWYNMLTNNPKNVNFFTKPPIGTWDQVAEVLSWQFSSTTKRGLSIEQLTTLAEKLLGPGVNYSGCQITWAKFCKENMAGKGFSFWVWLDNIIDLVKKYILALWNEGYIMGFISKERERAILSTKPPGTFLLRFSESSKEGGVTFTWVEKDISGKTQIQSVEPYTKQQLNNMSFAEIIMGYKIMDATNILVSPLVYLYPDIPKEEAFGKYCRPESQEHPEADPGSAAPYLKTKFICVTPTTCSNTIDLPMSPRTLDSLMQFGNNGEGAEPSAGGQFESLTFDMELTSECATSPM

A short description of assay [7]: ATG_TA_CIS: Attagene CIS-FACTORIAL HepG2 Assay for human TA Basal Promoter (AID 2282964). To be noted: HepG2 Attagene CIS-factorial TA basal promoter reporter; actives raise or lower the signal. An outline of the steps: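 HepG2 cells transiently transfected with multiple reporter units under cis promoter elements, reporting endogenous transcription factor activity; this endpoint tracks the TA basal promoter as background control. Reporter mRNA after 24 h dosing measured by RT-PCR/capillary electrophoresis; bidirectional fits versus DMSO.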

Assay [8] in a line: ATG_TCF_b_cat_CIS: Attagene CIS-FACTORIAL HepG2 Assay for human T-Cell-Factor with beta-catenin (TCF/b-cat) (AID 2282965). To be noted: HepG2 TCF/beta-catenin cis-reporter transcription, actives raise or lower the signal. An outline of the steps: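 Cells of the HepG2 line carry transiently transfected reporter units whose promoters respond to endogenous factors. Twenty-four hours post-dosing, reporter mRNA induction is measured by fluorescent RT-PCR and capillary electrophoresis, with DMSO as baseline.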

Assay [9] can be described thus: ATG_TAL_CIS: Attagene CIS-FACTORIAL HepG2 Assay for human TAL Basal Promoter (AID 2282966).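 Further: background control endpoint measuring basal TAL promoter reporter mRNA not a specific factor.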 To be noted: HepG2 Attagene cis-factorial TAL promoter reporter; actives raise or lower the signal. An outline of the steps:
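HepG2 cells transiently transfected with multiplexed cis-promoter reporter units, dosed 24 h. Reporter mRNA quantified by RT-PCR, 6-FAM labelling, HpaI digestion and capillary electrophoresis; TAL basal promoter serves as background control, fitted bidirectionally versus DMSO.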

Assay [10] is described as follows: ATG_TGFb_CIS: Attagene CIS-FACTORIAL HepG2 Assay for human Transforming Growth Factor (TGF) (AID 2282967). To be noted: HepG2 Attagene CIS TGFb reporter, mRNA transcription; actives raise or lower the signal. An outline of the steps:
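HepG2 cells transiently transfected with cis-promoter-driven multiple reporter units measure endogenous TF activity; reporter mRNA quantified at 24 h by RT-PCR, FAM labeling, HpaI digestion and capillary electrophoresis. Bidirectional fit vs DMSO.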

Assay [11] in a line: ATG_VDRE_CIS: Attagene CIS-FACTORIAL HepG2 Assay for human Vitamin D Receptor Element (VDRE) (AID 2282968). To be noted: HepG2 VDRE cis-reporter transcription, actives raise or lower the signal. The method in brief: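 Cell-based multiplexed reporter format in human liver HepG2 cells, 24 h post-dose. Fluorescence from capillary electrophoresis of reporter cDNA gives the signal, with DMSO as negative control and baseline.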

The target in assay [12] is Nuclear receptor subfamily 1 group I member 3 (Homo sapiens) (UniProt Q14994). The experiment in a line: ATG_CAR_TRANS: Attagene TRANS-FACTORIAL HepG2 Assay for human Constitutive Androstane Receptor (CAR) (AID 2282969; active means hit-call score of the fitted dose curve at least 0.9, where 1 is the maximum;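 further: activators raise reporter mRNA above DMSO so AC50 marks induction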). To be noted: HepG2 Attagene TRANS-FACTORIAL CAR reporter. The method in brief:
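HepG2 cells transiently transfected with GAL4-UAS reporter units; TRANS format reads activity of exogenous chimeric NR-Gal4 protein. After 24 h dosing, reporter mRNA quantified by RT-PCR, 6-FAM labelling and capillary electrophoresis; gain of signal fitted against DMSO.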

Assay [13] can be described thus: ATG_M_19_TRANS: Attagene TRANS-FACTORIAL HepG2 Assay for M19 Transcription Factor (Internal Marker) (AID 2282974; active means hit-call score of the fitted dose curve at least 0.9, where 1 is the maximum). To be noted: HepG2 Attagene TRANS-FACTORIAL M19 internal marker reporter. The method in brief:
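After transfection of HepG2 with GAL4-UAS-driven reporter constructs, cells are dosed for 24 h. Total RNA is reverse-transcribed, reporter sequences PCR-amplified and labelled, then HpaI-digested and sized by capillary electrophoresis.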

Assay [14] concerns the target Glucocorticoid receptor (Homo sapiens) (UniProt P04150). The experiment in a line: ATG_GR_TRANS: Attagene TRANS-FACTORIAL HepG2 Assay for human Glucocorticoid Receptor (GR) (AID 2282978; active means hit-call score of the fitted dose curve at least 0.9, where 1 is the maximum;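 further: activators score as hits since higher reporter transcript over DMSO is fitted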). To be noted: HepG2 Attagene TRANS GR reporter, mRNA transcription. An outline of the steps: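 Multiplexed TRANS reporter system, HepG2; 24 h exposure; RNA → oligo(dT) RT → reporter-specific PCR → 6-FAM primer extension → HpaI cut → CE fluorescence. Gain-of-signal vs DMSO.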

Assay [15] deals with X-box-binding protein 1 (Homo sapiens) (UniProt P17861). The experiment in a line: ATG_Xbp1_CIS: Attagene CIS-FACTORIAL HepG2 Assay for human X-box Binding Protein 1 (XBP1) (AID 2282972). To be noted: HepG2 XBP1 cis-element reporter, Attagene multiplex; actives raise or lower the signal. An outline of the steps:
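After a 24-hour chemical exposure of HepG2 cells carrying cis-regulated reporters, reporter mRNA levels are assessed. Quantification uses RT-PCR, 6-FAM labelling and capillary electrophoresis. Gain- or loss-of-signal is fitted against DMSO.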

The target of assay [16] is Estrogen-related receptor gamma (Homo sapiens) (UniProt P62508). The experiment in a line: ATG_ERRg_TRANS: Attagene TRANS-FACTORIAL HepG2 Assay for human Estrogen-Related Receptor gamma (ERRg) (AID 2282977; active means hit-call score of the fitted dose curve at least 0.9, where 1 is the maximum;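 further: hits increase reporter signal over DMSO so potencies reflect activators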). To be noted: HepG2 Attagene TRANS reporter, ERRg transactivation. An outline of the steps: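 Transient HepG2 transfectants, 24 h compound exposure, GAL4-UAS reporter mRNA by RT-PCR/6-FAM labelling/capillary electrophoresis; positive direction vs DMSO.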
Chain of Estrogen-related receptor gamma (Homo sapiens) (P62508 whole entry, looked up, the tested form may be a part): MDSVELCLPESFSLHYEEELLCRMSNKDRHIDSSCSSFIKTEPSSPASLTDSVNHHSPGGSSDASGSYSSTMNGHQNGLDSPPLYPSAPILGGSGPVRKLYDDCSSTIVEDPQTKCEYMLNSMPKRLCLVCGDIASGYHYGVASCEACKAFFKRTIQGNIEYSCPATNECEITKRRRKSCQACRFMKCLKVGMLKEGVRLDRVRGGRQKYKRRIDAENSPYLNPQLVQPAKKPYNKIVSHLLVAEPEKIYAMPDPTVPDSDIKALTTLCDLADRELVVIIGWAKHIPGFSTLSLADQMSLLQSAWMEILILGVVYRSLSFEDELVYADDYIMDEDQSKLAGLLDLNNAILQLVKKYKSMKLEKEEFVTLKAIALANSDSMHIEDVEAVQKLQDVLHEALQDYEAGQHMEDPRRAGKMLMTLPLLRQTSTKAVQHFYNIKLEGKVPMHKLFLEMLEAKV

The target in assay [17] is Estrogen receptor (Homo sapiens) (UniProt P03372). The experiment in a line: ATG_ERa_TRANS: Attagene TRANS-FACTORIAL HepG2 Assay for human Estrogen Receptor alpha (ERa) (AID 2282970; active means hit-call score of the fitted dose curve at least 0.9, where 1 is the maximum). To be noted: HepG2 Attagene TRANS ERa GAL4 reporter, mRNA. The method in brief: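 HepG2 cells transiently transfected with multiplexed GAL4-UAS reporter units read out chimeric NR-Gal4 activity. After 24 h compound exposure, reporter mRNA was quantified by RT-PCR, 6-FAM labeling, HpaI digestion and capillary electrophoresis, relative to DMSO.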
Chain of Estrogen receptor (Homo sapiens) (P03372 whole entry, looked up, the tested form may be a part): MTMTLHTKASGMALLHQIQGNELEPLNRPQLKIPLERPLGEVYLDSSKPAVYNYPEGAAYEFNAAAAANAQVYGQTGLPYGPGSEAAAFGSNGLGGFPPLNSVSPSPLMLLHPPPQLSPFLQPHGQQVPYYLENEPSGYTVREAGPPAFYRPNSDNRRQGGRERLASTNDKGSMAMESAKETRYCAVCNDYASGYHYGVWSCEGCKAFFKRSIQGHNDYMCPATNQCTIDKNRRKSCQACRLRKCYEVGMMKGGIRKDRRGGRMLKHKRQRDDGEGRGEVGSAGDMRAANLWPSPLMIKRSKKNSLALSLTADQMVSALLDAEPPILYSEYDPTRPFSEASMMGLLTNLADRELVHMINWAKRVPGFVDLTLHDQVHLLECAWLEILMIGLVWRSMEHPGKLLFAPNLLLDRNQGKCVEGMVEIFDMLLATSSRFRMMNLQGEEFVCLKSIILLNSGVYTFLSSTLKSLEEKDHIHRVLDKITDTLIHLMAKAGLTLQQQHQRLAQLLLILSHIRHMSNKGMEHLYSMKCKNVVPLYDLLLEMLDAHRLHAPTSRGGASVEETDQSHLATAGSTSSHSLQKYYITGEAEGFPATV

The target of assay [18] is Bile acid receptor (Homo sapiens) (UniProt Q96RI1). The experiment in a line: ATG_FXR_TRANS: Attagene TRANS-FACTORIAL HepG2 Assay for Farnesoid X Receptor (FXR) (AID 2282979; active means hit-call score of the fitted dose curve at least 0.9, where 1 is the maximum;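 further: hits raise reporter mRNA above DMSO so AC50 marks FXR activation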). To be noted: HepG2 Attagene TRANS FXR-GAL4 reporter transcription. An outline of the steps:
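HepG2 cells were transiently transfected with GAL4-UAS reporters driven by chimeric NR-Gal4 proteins and dosed for 24 h. Reporter mRNA was quantified by RT-PCR, fluorescent labelling, HpaI digestion and capillary electrophoresis, with gain of signal scored versus DMSO.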

The nature of assay [19]: ATG_GAL4_TRANS: Attagene TRANS-FACTORIAL HepG2 Assay for GAL4 (Internal Marker) (AID 2282976; active means hit-call score of the fitted dose curve at least 0.9, where 1 is the maximum). To be noted: HepG2 Attagene TRANS GAL4 internal marker reporter. The method in brief:
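Background-control readout: GAL4-UAS reporter transcript in transiently transfected HepG2 cells after 24 h compound exposure. Measured by RT-PCR, 6-FAM primer extension, HpaI digest and capillary electrophoresis; gain-of-signal fit versus DMSO.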

Chain of Transcription factor Sp1 (Homo sapiens) (P08047 whole entry, looked up): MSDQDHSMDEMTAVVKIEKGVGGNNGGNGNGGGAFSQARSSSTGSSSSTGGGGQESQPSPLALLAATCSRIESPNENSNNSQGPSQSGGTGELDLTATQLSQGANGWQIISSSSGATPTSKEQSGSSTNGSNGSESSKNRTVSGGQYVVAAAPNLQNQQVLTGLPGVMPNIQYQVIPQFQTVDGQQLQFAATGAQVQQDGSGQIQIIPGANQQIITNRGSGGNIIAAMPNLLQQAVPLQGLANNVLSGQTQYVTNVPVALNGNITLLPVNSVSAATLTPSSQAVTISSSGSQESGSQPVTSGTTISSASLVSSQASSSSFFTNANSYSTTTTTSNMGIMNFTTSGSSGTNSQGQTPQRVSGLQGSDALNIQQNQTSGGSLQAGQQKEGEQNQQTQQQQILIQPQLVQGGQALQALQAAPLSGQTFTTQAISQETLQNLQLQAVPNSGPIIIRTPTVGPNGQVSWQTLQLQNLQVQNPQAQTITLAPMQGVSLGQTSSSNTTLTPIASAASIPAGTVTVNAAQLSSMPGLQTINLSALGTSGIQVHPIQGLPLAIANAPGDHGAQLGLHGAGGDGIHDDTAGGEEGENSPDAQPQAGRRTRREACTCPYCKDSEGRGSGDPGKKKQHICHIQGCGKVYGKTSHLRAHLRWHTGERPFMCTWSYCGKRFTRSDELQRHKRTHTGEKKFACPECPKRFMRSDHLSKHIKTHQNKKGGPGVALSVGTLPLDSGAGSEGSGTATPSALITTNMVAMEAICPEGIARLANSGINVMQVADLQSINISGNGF
Chain of Glucocorticoid receptor (Homo sapiens) (P04150 whole entry, looked up): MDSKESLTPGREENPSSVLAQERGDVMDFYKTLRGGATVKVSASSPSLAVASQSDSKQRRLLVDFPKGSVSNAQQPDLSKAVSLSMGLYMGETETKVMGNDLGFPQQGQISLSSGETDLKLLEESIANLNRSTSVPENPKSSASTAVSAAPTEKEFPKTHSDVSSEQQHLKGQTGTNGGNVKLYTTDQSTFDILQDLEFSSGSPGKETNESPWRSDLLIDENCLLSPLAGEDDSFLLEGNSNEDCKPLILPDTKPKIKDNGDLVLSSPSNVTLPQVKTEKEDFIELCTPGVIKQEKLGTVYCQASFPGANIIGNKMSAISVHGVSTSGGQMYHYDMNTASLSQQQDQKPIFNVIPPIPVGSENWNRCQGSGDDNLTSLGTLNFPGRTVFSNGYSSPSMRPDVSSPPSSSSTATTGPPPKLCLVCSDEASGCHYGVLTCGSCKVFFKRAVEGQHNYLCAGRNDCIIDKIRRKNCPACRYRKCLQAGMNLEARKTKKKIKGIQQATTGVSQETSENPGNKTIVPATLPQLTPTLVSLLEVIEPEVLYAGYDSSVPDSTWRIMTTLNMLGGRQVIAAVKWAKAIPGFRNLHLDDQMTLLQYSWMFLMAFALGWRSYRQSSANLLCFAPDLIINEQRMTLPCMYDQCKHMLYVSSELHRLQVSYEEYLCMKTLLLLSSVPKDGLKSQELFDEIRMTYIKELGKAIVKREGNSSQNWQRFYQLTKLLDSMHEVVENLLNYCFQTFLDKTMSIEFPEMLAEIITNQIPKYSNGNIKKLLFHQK
Chain of Nuclear receptor subfamily 1 group I member 3 (Homo sapiens) (Q14994 whole entry, looked up, the tested form may be a part): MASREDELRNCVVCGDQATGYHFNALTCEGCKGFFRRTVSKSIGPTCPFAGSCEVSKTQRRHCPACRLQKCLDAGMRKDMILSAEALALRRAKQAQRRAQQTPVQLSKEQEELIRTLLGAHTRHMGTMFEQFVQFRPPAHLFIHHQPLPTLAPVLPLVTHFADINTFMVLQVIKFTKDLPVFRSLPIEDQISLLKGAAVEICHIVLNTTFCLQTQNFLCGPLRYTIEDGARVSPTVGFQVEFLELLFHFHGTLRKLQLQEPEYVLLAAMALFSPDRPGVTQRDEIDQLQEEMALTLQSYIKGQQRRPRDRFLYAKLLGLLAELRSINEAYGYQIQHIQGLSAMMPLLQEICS
Chain of Bile acid receptor (Homo sapiens) (Q96RI1 whole entry, looked up, the tested form may be a part): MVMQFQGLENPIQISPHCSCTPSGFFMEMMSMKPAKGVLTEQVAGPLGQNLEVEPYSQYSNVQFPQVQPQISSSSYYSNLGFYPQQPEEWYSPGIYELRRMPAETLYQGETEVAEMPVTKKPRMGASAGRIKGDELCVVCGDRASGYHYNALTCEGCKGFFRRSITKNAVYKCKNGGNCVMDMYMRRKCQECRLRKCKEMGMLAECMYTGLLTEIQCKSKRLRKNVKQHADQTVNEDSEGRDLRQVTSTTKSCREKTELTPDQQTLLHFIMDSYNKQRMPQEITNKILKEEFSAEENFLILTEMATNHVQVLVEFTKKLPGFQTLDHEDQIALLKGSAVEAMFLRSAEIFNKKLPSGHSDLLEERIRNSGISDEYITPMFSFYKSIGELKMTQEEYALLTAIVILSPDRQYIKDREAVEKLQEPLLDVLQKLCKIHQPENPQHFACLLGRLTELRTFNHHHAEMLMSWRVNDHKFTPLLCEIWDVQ
Chain of X-box-binding protein 1 (Homo sapiens) (P17861 whole entry, looked up): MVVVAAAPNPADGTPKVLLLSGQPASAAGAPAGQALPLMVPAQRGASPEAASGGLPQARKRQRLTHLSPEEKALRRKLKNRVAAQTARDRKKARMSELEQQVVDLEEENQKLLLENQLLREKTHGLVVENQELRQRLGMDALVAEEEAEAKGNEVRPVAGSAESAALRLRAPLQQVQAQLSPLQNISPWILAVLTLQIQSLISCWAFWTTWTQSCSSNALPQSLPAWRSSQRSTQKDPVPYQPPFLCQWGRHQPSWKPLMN

Regarding `OCC(CO)n1cnc(-c2ccc(F)cc2)c1-c1ccnc(Oc2ccccc2)n1`, the AC50 in assay [1] was 0.357 µM (active). For the same compound, the call in assay [2], in assay [3], in assay [4], in assay [5], in [6] and in [7] was inactive. Besides, the outcome in assay [8], in assay [9], in assay [10], in assay [11], in [12] and in assay [13] was inactive. For the same compound, in assay [14], the call was inactive.
Consider `C=CCCCCCCCCCCCC`, for which the outcome in [1], in [2], in assay [3], in [4], in [5] and in assay [6] was inactive. For the same compound, the compound was classed as inactive in assay [7], in assay [8], in assay [9], in [10], in assay [11] and in assay [12]. Further, the call in assay [13] and in [14] was inactive.
Regarding `CC(=O)OCC(COC(C)=O)OC(C)=O`, the call in assay [1], in assay [2], in assay [3], in assay [4], in [5] and in assay [6] was inactive. In addition, the compound was called inactive in assay [7], in assay [8], in assay [9], in [10], in assay [11] and in assay [15]. The compound was classed as inactive in assay [16] and in assay [14].
With `CC1=C(C)S(=O)(=O)CCS1(=O)=O`, in [1], the half-maximal activity concentration (AC50) is 89.5 µM (active). For the same compound, the result in [2], in assay [3], in [4], in assay [5], in assay [6] and in [7] was inactive. Moreover, the compound was classed as inactive in assay [8], in [9], in [10], in assay [11], in assay [12] and in [17]. For the same compound, the compound was called inactive in [15].
Turning to `COC(=O)CCC(=O)OC`, the compound was classed as inactive in assay [1], in assay [2], in assay [3], in assay [4], in assay [5] and in [6]. For the same compound, the outcome in [7], in assay [8], in assay [9], in assay [10], in assay [11] and in assay [12] was inactive. Moreover, the compound was called inactive in assay [17], in [13] and in assay [18].
Turning to `CCCCCCCCCCCCCCCCO`, the compound was classed as inactive in assay [1], in [2], in assay [3], in assay [4], in assay [5] and in assay [6]. The compound was classed as inactive in [7], in [9], in [10], in [11], in assay [12] and in [17]. For the same compound, the call in [14] was inactive. Moreover, the AC50 in [8] was 159 µM (active).
As to `CCN(CC)CCOc1ccc(C(=C(Cl)c2ccccc2)c2ccccc2)cc1`, the outcome in [1], in assay [2], in assay [3], in assay [4], in [6] and in assay [7] was inactive. Moreover, the outcome in assay [8], in [9], in assay [10], in assay [11], in assay [13] and in assay [19] was inactive. For the same compound, the call in [14] and in assay [18] was inactive. Also, the half-maximal activity concentration (AC50) in assay [2] was 9.35 µM (active); in assay [3], 13.6 µM (active); in assay [5], 2.59 µM (active) [middle of 4 runs]; in assay [6], 6.09 µM (active); in [7], 11.2 µM (active); in assay [9], 13.1 µM (active). In addition, the AC50 was 3.11 µM (active) in [10]; 3.11 µM (active) and 6.33 µM (active) and 1.3 µM (active) in assay [11]; 14.8 µM (active) in assay [18].
